Data as given in PubChem BioAssay (Tox21).
Records with an inconclusive call do not appear. Activity calls are given as the source filed them. Unless noted, calls follow the shape of the dose curve; as a rule, active = well fitted curve in the direction sought with a large enough effect in the repeat runs; inconclusive = weak or mixed curves; inactive = no such curve, though single readings can be large; an effect the other way counts as inactive or inconclusive.

Key:
[1] = qHTS assay for small molecule agonists of the p53 signaling pathway (AID 651631; calls by dose curve; also: nearly all actives have a fitted effect of over 15% in size)
How it was run: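 Readout was fluorescence from the LiveBLAzer FRET substrate, applied for 2 h at room temperature after 16 h compound exposure at 37 °C. Cells were the p53RE-bla HCT-116 line, with beta-lactamase driven by p53 response elements.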

[2] = qHTS assay for small molecules that induce genotoxicity in human embryonic kidney cells expressing luciferase-tagged ATAD5 (AID 651632); also: nearly all actives have a fitted effect of over 15% in size
How it was run: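 HEK293T cells carrying luciferase-tagged ATAD5 were given compound or DMSO vehicle and incubated 16 hr at 37C, 5% CO2. Luciferase activity was read after 30 min at room temperature with Amplite; a rise signals genotoxic stress.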

[3] = qHTS assay for small molecule agonists of the p53 signaling pathway - cell viability (AID 651633; calls by dose curve; also: series mostly up to about 83 µM; nearly all actives have a fitted effect of over 30% in size)
How it was run: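 p53RE-bla cells were treated with compound for 16 hours at 37 C. Cytotoxicity was then measured as CellTiter-Glo luminescence after 30 min at room temperature.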

[4] = qHTS assay for small molecules that induce genotoxicity in human embryonic kidney cells expressing luciferase-tagged ATAD5 - cell viability (AID 651634; calls by dose curve; also: nearly all actives have a fitted effect of over 25% in size)
How it was run: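 HEK293T cells carrying luciferase-tagged ATAD5, 2,000 cells/well, exposed to compound for 15.5 hr at 37C. Viability read as live-cell protease activity by CellTiter-Fluor fluorescence after 30 min at 37C.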

[5] = qHTS assay for small molecule disruptors of the mitochondrial membrane potential - cell viability (AID 720634; calls by dose curve;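 also: human HepG2 liver cancer cells; series mostly up to about 83 µM; nearly all actives have a fitted effect of over 20% in size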)
How it was run: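 HepG2 cells, 2,000 per well, attached overnight, then treated 1 hr at 37 C, 5% CO2. Viability read as ATP by CellTiter-Glo luminescence after 30 min at room temperature. Read in the same wells as the m-MPI membrane-potential dye assay.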

[6] = qHTS assay for small molecule disruptors of the mitochondrial membrane potential (AID 720635)
How it was run: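 HepG2 cells exposed to compound 1 hr at 37C, then Mito-MPS dye 30 min. Ratio read of aggregate (540/590 nm) versus monomer (490/535 nm) fluorescence.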

[7] = qHTS assay to test for compound auto fluorescence at 590 nm (red) in HepG2 cells (AID 720674)
How it was run: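 Fluorescence at 590 nm emission following 540 nm excitation was recorded from HepG2 wells one hour after compound transfer, with DMSO-only wells as vehicle and Rose Bengal sodium equivalency as the scale.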

[8] = qHTS assay to test for compound auto fluorescence at 535 nm (green) in HepG2 cells (AID 720675)
[9] = qHTS assay to test for compound auto fluorescence at 460 nm (blue) in HEK293 cells (AID 720678)
How it was run: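 Intrinsic compound fluorescence is recorded in live HEK293 cultures after overnight incubation at 37C, 5% CO2, using excitation 405 nm and emission 460 nm. Values are referenced to triamterene.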

[10] = qHTS assay to test for compound auto fluorescence at 590 nm (red) in HEK293 cells (AID 720679)
How it was run: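 Red autofluorescence, HEK293 cells: 2,000 cells/well; attach 4-5 hr 37C; add 23 nL cpd or DMSO; incubate o/n 37C 5% CO2; read Ex540/Em590; Rose Bengal sodium reference.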

[11] = qHTS assay to test for compound auto fluorescence at 590 nm (red) in HEK293 cell free culture (AID 720683)
How it was run: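 Cell-free wells of DMEM with 10% FBS received compound, and intrinsic fluorescence was read at excitation/emission 540/590 nm. Values expressed as equivalence to Rose Bengal sodium.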

[12] = qHTS assay to test for compound auto fluorescence at 460 nm (blue) in HepG2 cell free culture (AID 720685)
How it was run: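 Compound (23 nL) or DMSO pinned into cell-free MEM with 10% FBS; blue fluorescence read at 405/460 nm excitation/emission, expressed as auto-fluorescence equivalency to triamterene.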

[13] = qHTS assay to test for compound auto fluorescence at 535 nm (green) in HepG2 cell free culture (AID 720686)
[14] = target: Glucocorticoid receptor (Homo sapiens) (UniProt P04150); test: qHTS assay to identify small molecule agonists of the glucocorticoid receptor (GR) signaling pathway (AID 720691; active = well fitted activation curve with a large enough effect in the signal ratio in the repeat runs, not every such curve was filed as active; the % refers to the signal ratio)
How it was run: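 GR-bla HeLa cells carrying a GRE-driven beta-lactamase reporter, exposed to compounds for 18 h at 37 C. Reporter activation read as fluorescence after 2 h with LiveBLAzer B/G FRET substrate at room temperature.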

[15] = target: Glucocorticoid receptor (Homo sapiens) (UniProt P04150); test: qHTS assay to identify small molecule antagonists of the glucocorticoid receptor (GR) signaling pathway (AID 720692; active = well fitted inhibition curve with a large enough effect in the signal ratio in the repeat runs, not every such curve was filed as active; the % refers to the signal ratio)
How it was run: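 GR-bla HeLa cells carrying a GRE-driven beta-lactamase reporter received compound after 4 h plating, then dexamethasone (5 nM final). After 18 h at 37C, the FRET substrate was loaded for 2 h at room temperature and fluorescence read.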

[16] = qHTS assay to test for compound auto fluorescence at 535 nm (green) in HEK293 cells (AID 720680)
[17] = qHTS assay to test for compound auto fluorescence at 460 nm (blue) in HEK293 cell free culture (AID 720681)
How it was run: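 Compounds were added to cell-free DMEM with 10% FBS and fluorescence read directly. The blue channel used 405 nm excitation and 460 nm emission, with triamterene as the reference fluorophore.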

[18] = qHTS assay to test for compound auto fluorescence at 535 nm (green) in HEK293 cell free culture (AID 720682)
How it was run: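 Compounds were pin-transferred into cell-free DMEM with 10% FBS, and green fluorescence was read at excitation 485 nm and emission 535 nm. Intensities were expressed as fluorescein-equivalent values.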

[19] = qHTS assay to test for compound auto fluorescence at 590 nm (red) in HepG2 cell free culture (AID 720684)
How it was run: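 Compounds are added to culture medium (MEM, 10% FBS) lacking cells, then fluorescence is read at excitation 540 nm, emission 590 nm, with Rose Bengal sodium as the equivalency standard.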

[20] = qHTS assay to test for compound auto fluorescence at 460 nm (blue) in HepG2 cells (AID 720687)
How it was run: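 HepG2 cells in MEM with 10% FBS, attached overnight at 37 C, were exposed to compound or DMSO for 1 hr at 37 C, 5% CO2. Blue fluorescence was read at 405/460 nm, with triamterene as reference fluorophore.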

Measured: Potency

Glucocorticoid receptor (Homo sapiens), sequence (P04150 whole entry, looked up): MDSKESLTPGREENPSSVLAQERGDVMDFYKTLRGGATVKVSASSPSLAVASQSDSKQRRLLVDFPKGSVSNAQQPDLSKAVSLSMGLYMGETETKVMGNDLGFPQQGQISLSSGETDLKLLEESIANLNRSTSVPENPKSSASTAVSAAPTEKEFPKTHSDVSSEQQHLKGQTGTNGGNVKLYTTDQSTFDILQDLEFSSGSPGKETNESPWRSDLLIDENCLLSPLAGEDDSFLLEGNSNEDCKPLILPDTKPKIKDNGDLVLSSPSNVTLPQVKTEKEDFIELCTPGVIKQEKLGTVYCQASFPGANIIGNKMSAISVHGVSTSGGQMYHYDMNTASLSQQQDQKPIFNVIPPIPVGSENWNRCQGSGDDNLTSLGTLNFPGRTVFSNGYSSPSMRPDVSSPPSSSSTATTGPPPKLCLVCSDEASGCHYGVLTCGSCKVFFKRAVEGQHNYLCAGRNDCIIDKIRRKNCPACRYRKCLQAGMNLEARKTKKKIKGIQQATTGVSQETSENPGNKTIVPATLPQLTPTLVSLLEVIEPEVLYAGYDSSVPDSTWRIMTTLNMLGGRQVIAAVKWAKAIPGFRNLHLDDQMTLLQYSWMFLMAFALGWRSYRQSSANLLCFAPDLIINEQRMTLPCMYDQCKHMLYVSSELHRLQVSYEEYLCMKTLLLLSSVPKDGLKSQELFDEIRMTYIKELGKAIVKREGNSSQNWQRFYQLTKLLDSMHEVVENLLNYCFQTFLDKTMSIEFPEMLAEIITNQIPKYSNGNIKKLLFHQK

O=c1cc(CO)occ1O
not listed: [16] | [17] | [18] | [19] | [20]
inactive: all other assays above

OC[C@]1(O)OC[C@@H](O)[C@H](O)[C@@H]1O
not listed: [14] | [15]
inactive: all other assays above

Cc1c(NC(C)C)c(=O)n(-c2ccccc2)n1C
not listed: [20]
inactive: all other assays above

Cc1cc(O)cc2c1O[C@](C)(CCC[C@H](C)CCC[C@H](C)CCCC(C)C)CC2
not listed: [15] | [20]
inactive: all other assays above

FC(F)OC(Cl)C(F)(F)F (stereo not drawn)
not listed: [16] | [18] | [19]
inactive: all other assays above

CC1=CC(C)C(C=O)CC1 (stereo not drawn)
not listed: [13] | [18]
inactive: all other assays above

N[C@H](C(=O)O)c1ccc(O)cc1
not listed: [10]
inactive: all other assays above

O=c1n(CCO)c(=O)n(CCO)c(=O)n1CCO
not listed: [13] | [14] | [15]
inactive: all other assays above

Cn1c(N)c(N=O)c(=O)n(C)c1=O
not listed: [11] | [13]
inactive: all other assays above

CC(C(=O)O)c1ccc(CC2CCCC2=O)cc1 (stereo not drawn)
not listed: [14] | [15] | [18]
inactive: all other assays above

CN1CC(=O)NC1=N
not listed: [16]
inactive: all other assays above

CCCCCCCCCCCC
not listed: [13]
inactive: all other assays above

CCCN(CCC)CCc1cccc2c1CC(=O)N2
not listed: [15] | [17] | [20]
inactive: all other assays above

Cc1cccc(C)c1NC(=O)C(C)N (stereo not drawn)
not listed: [11] | [18]
inactive: all other assays above

C1OCOCO1
inactive: all assays above

Cn1cc(S(C)=O)c(=O)c2ccc(F)cc21 (stereo not drawn)
not listed: [11] | [13] | [16]
inactive: all other assays above

CCCCCSCCCCC
not listed: [10] | [14] | [15]
inactive: all other assays above

CCOC(=O)c1cccc(N)c1
not listed: [13] | [14] | [15]
inactive: all other assays above

C=COCC1CCC(CO)CC1 (stereo not drawn)
not listed: [19]
inactive: all other assays above

NS(=O)(=O)c1ccccc1Cl
not listed: [14] | [15] | [19]
inactive: all other assays above

C[N+](C)(C)CC(O)CC(=O)[O-] (stereo not drawn)
inactive: all assays above

CN(C(=O)c1c(O)c2ccccc2n(C)c1=O)c1ccccc1
not listed: [11] | [17] | [20]
inactive: all other assays above

N[C@H]1CN(c2c(F)cc3c(=O)c(C(=O)O)cn(C4C[C@H]4F)c3c2Cl)CC12CC2 (stereo partly drawn)
not listed: [20]
inactive: all other assays above

COC(=O)c1cc(C(=O)OC)cc(S(=O)(=O)O)c1
not listed: [15] | [17]
inactive: all other assays above

CCOC(=O)C(=O)OCC
not listed: [10]
inactive: all other assays above

CC(C)c1cc2c(cc1S(=O)(=O)O)[C@@]1(C)CCC[C@@](C)(C(=O)O)[C@@H]1CC2
not listed: [14] | [15] | [17] | [18] | [20]
inactive: all other assays above

CC(C)(CC(=O)O)C(=O)O
not listed: [14] | [15]
inactive: all other assays above

O=C(O)CNC(=O)c1ccc([N+](=O)[O-])cc1
not listed: [14] | [15] | [17] | [18]
inactive: all other assays above

CCC(C)C1CCCCC1=O (stereo not drawn)
not listed: [11] | [14] | [15] | [18]
inactive: all other assays above

CCN(CC)CCNC(=O)c1cc(S(C)(=O)=O)ccc1OC
not listed: [18]
inactive: all other assays above

c1ccc(CC2=NCCN2)cc1
not listed: [14] | [15] | [17] | [19]
inactive: all other assays above

O=C(O)c1ccccc1OP(=O)(O)O
not listed: [18]
inactive: all other assays above
